Measured values taken from PubChem BioAssay (Tox21).
Results filed as inconclusive are left out. Activity calls are given as the source filed them. Unless noted, calls come from the whole dose curve; as a rule, active = well fitted curve in the direction sought with a large enough effect in the repeat runs; inconclusive = weak or mixed curves; inactive = no such curve, though single readings can be large; an effect the other way counts as inactive or inconclusive.

How the values were obtained:
[1] = molecular target: Thyrotropin receptor (Homo sapiens) (UniProt P16473); test: qHTS assay to identify small molecule antagonists of the thyroid stimulating hormone receptor (TSHR) signaling pathway (AID 1259385; calls by dose curve; note: nearly all actives have a fitted effect of over 20% in size)
Procedure, shortened: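 TSHR-HEK293 cells (800/well) plated 18 h, then compounds with Ro20-1724 and TSH at 1.5 ng/mL final, 30 min at room temperature. cAMP quantified by HTRF (cAMP-d2/anti-cAMP-cryptate, 1 h); 15 concentrations in triplicate.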

[2] = qHTS assay to identify small molecule agonists of the estrogen receptor alpha (ER-alpha) signaling pathway in the presence of an antagonist - cell viability counter screen (AID 1259386);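 note: series mostly up to about 92 µM; cells exposed to compounds for 22 h at 37 °C before the viability read; nearly all actives have a fitted effect of over 30% in size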
Procedure, shortened: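 The test measures whether compounds kill ER-alpha reporter cells (VM7Luc4E2) under antagonist co-treatment (ICI-182,780, 10.0nM). Fluorescence from CellTiter-Fluor is read after a 22hr exposure.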

[3] = molecular target: Progesterone receptor (Homo sapiens) (UniProt P06401); test: qHTS assay to identify small molecule agonists of the progesterone receptor (PR) signaling pathway (AID 1346784; calls by dose curve; note: nearly all actives have a fitted effect of over 30% in size)
Procedure, shortened: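 Agonist mode, quantitative HTS format in a HEK 293T line expressing a UAS-controlled beta-lactamase reporter; 16 hr compound exposure at 37C in 2% charcoal-stripped FBS, then LiveBLAzer B/G FRET fluorescence.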

[4] = molecular target: Progesterone receptor (Homo sapiens) (UniProt P06401); test: qHTS assay to identify small molecule antagonists of the progesterone receptor (PR) signaling pathway (AID 1346795; active = well fitted inhibition curve with a large enough effect in the signal ratio in the repeat runs, not every such curve was filed as active; the % refers to the signal ratio)
Procedure, shortened: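 HEK293T PR-UAS-bla reporter cells in charcoal-stripped serum (2%) received compound after a 6 hr settling period, followed by R5020 agonist at 1 nM final; 16 hr incubation preceded the FRET substrate step and fluorescence measurement.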

[5] = qHTS assay to identify small molecule agonists of the progesterone receptor (PR) signaling pathway - cell viability counter screen (AID 1346799; calls by dose curve; note: nearly all actives have a fitted effect of over 45% in size)
Procedure, shortened: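 Counter screen for cytotoxicity: compound-treated PR-UAS-bla HEK293T cells (16 hr, 37C, 5% CO2) were assayed with CellTiter-Glo, luminescence measured after 30 min at room temperature.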

[6] = qHTS assay to identify small molecule antagonists of the TGF-beta/Smad signaling pathway - cell viability counter screen (AID 1346824); note: nearly all actives have a fitted effect of over 50% in size
Procedure, shortened: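 SBE-bla HEK 293T cells, incubated overnight, then compound plus 0.25 ng/mL TGF-beta1 (stock added) for 5 hr at 37 C. Viability was read in the same wells by CellTiter-Glo luminescence after 30 min at room temperature.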

[7] = qHTS assay to identify small molecule agonists of the TGF-beta/Smad signaling pathway - cell viability counter screen (AID 1346829); note: top concentration of the series differs between compounds; nearly all actives have a fitted effect of over 45% in size
Procedure, shortened: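 After overnight seating at 37 C and 5% CO2, reporter cells got compounds for 5 hr and FRET substrate for 2 hr; cell viability then came from CellTiter-Glo luminescence.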

[8] = qHTS assay to identify small molecule agonists of the TGF-beta/Smad signaling pathway (AID 1346859; active = well fitted activation curve with a large enough effect in the signal ratio in the repeat runs, not every such curve was filed as active; the % refers to the signal ratio; note: series mostly up to about 77 µM)
Procedure, shortened: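 Smad-responsive beta-lactamase reporter cells (HEK 293T) received compounds from DMSO stocks after overnight attachment, were incubated 5 hr, then treated 2 hr with FRET substrate before dual-emission fluorescence measurement (405 nm excitation).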

[9] = molecular target: Thyrotropin-releasing hormone receptor (Homo sapiens) (UniProt P34981); test: qHTS assay to identify small molecule antagonists of the thyrotropin-releasing hormone receptor (TRHR) signaling pathway (AID 1346877; active = well fitted inhibition curve with a large enough effect in the repeat runs, not every such curve was filed as active; note: series mostly up to about 51 µM)
Procedure, shortened: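 Overnight-plated (18 h, 37 °C) HEK293 cells expressing TRHR were dye-loaded 2 h, treated with compound, then stimulated with TRH at 1 nM final. Fluorescence intensity was captured every second for 3 min.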

[10] = molecular target: Thyrotropin-releasing hormone receptor (Homo sapiens) (UniProt P34981); test: qHTS assay to identify small molecule agonists of the thyrotropin-releasing hormone receptor (TRHR) signaling pathway (AID 1346891; calls by dose curve;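 note: HEK293 cells expressing TRHR with calcium dye readout; series mostly up to about 58 µM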)
Procedure, shortened: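 Agonist-mode calcium mobilisation screen: TRHR-transfected HEK293 cells cultured overnight (18 h), dye-loaded for 2 h at 37 °C, exposed to compounds, and monitored by fluorescence for 3 min.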

[11] = Human pregnane X receptor (PXR) small molecule agonists, qHTS cell viability counter screen (AID 1346977); note: nearly all actives have a fitted effect of over 50% in size
Procedure, shortened: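 Measures live-cell protease fluorescence (CellTiter-Fluor) in PXR-Luc HepG2 cells treated 24hr with compounds at 37C. Cells had 5hr to attach before pin transfer of DMSO solutions.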

[12] = Caspase-3/7 induction in CHO-K1 cells by small molecules, qHTS cell viability counter screen (AID 1346979); note: nearly all actives have a fitted effect of over 35% in size
Procedure, shortened: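 In the same wells as the caspase read, viability of compound-treated wild-type CHO-K1 cells was assessed using CellTiter-Fluor, added after 16hr at 37C and measured by fluorescence following 1hr further incubation.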

[13] = Caspase-3/7 induction in CHO-K1 cells by small molecules, qHTS assay (AID 1346980); note: nearly all actives have a fitted effect of over 15% in size
Procedure, shortened: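 Wild-type CHO-K1 cells exposed to compounds for 17hr at 37 C, 5% CO2. Caspase-3/7 activity then measured by Caspase-Glo 3/7 luminescence after 30min at room temperature.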

[14] = Caspase-3/7 induction in HepG2 cells by small molecules, qHTS cell viability counter screen (AID 1346981); note: series mostly up to about 92 µM; nearly all actives have a fitted effect of over 30% in size
Procedure, shortened: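 Treatment of HepG2 cells with DMSO-delivered compounds ran 16 hr at 37 C following a 5-hr pre-incubation of 2,000 cells/well. CellTiter-Fluor fluorescence, read after 1 hr, served as the viability measure in a qHTS format.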

[15] = molecular target: Nuclear receptor subfamily 1 group I member 2 (Homo sapiens) (UniProt O75469); test: Human pregnane X receptor (PXR) small molecule agonists, qHTS assay (AID 1346982); note: nearly all actives have a fitted effect of over 35% in size
Procedure, shortened: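 Stable HepG2 line reporting PXR-mediated CYP3A4 expression via luciferase. Treatment: 24 hr with compounds in DMSO at 37 C. Detection: ONE-Glo luminescence.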

[16] = qHTS assay to identify small molecule antagonists of the progesterone receptor (PR) signaling pathway - cell viability counter screen (AID 1346798); note: series mostly up to about 92 µM; nearly all actives have a fitted effect of over 50% in size
Procedure, shortened: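 Same-well multiplex: after 16 hr at 37C with compound and R5020 stimulation, HEK293T cells carrying a UAS-bla reporter received LiveBLAzer substrate (2 hr RT), then CellTiter-Glo (30 min RT) for luminescent viability.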

[17] = Caspase-3/7 induction in HepG2 cells by small molecules, qHTS assay (AID 1346978); note: nearly all actives have a fitted effect of over 15% in size
Procedure, shortened: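 Wild-type HepG2 cells, 2,000/well, settled 5 hr at 37 C and 5% CO2, then compound-treated for 17 hr; caspase-3/7 activity read by luminescent Caspase-Glo 3/7 after 30 min at room temperature.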

[18] = molecular target: Nuclear receptor subfamily 1 group I member 2 (Rattus norvegicus) (UniProt Q9R1A7); test: Rat pregnane X receptor (rPXR) activation by small molecules, qHTS assay (AID 1346983); details: rPXR luciferase reporter cells, One-Glo luminescence, 24 h; max activation: active compounds read high; note: nearly all actives have a fitted effect of over 20% in size
Procedure, shortened: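 Cell-based rPXR activation assay: rPXR cells, 2,000 per well, rested 5hr at 37 C, then exposed to compounds in DMSO for 24 hr at 37 C. Luciferase activity read by One-Glo luminescence after 30 min at room temperature.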

[19] = molecular target: Nuclear receptor subfamily 1 group I member 2 (Homo sapiens) (UniProt O75469); test: CYP3A4 induction through human pregnane X receptor (PXR) by small molecules, qHTS assay (AID 1346984); note: nearly all actives have a fitted effect of over 40% in size
Procedure, shortened: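 After 24 h at 37C with compound, DPX-2 cells (HepG2, co-transfected PXR response element and CYP3A4 promoter-luciferase) got 3uM final P450-Glo Luciferin-IPA for 3 h; One-Glo luminescence followed.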

[20] = molecular target: Nuclear receptor subfamily 1 group I member 2 (Homo sapiens) (UniProt O75469); test: Human pregnane X receptor (PXR) activation by small molecules, qHTS assay (AID 1346985); note: nearly all actives have a fitted effect of over 40% in size
Procedure, shortened: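 DPX-2 cells (HepG2 co-transfected with a PXR response element and a CYP3A4-promoter luciferase construct) were seeded at 2,000 per well, rested 5 hr at 37C, then exposed to DMSO-dissolved compounds for 24 hr. Activation was read as luciferase luminescence.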
% is set by controls: 0 for no effect and ±100 for the full control effect.

Chain of Thyrotropin-releasing hormone receptor (Homo sapiens) (P34981 whole entry, looked up): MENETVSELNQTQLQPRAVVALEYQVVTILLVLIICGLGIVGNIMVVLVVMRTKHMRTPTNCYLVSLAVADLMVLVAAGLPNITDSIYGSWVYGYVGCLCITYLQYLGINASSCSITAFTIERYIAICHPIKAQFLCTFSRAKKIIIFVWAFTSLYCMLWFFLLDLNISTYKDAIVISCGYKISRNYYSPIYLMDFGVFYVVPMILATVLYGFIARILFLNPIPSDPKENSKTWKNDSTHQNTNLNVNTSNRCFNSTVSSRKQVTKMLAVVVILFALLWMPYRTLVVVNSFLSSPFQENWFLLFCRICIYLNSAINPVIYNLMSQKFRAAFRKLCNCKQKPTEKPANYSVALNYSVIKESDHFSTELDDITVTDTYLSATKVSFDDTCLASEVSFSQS
Chain of Thyrotropin receptor (Homo sapiens) (P16473 whole entry, looked up): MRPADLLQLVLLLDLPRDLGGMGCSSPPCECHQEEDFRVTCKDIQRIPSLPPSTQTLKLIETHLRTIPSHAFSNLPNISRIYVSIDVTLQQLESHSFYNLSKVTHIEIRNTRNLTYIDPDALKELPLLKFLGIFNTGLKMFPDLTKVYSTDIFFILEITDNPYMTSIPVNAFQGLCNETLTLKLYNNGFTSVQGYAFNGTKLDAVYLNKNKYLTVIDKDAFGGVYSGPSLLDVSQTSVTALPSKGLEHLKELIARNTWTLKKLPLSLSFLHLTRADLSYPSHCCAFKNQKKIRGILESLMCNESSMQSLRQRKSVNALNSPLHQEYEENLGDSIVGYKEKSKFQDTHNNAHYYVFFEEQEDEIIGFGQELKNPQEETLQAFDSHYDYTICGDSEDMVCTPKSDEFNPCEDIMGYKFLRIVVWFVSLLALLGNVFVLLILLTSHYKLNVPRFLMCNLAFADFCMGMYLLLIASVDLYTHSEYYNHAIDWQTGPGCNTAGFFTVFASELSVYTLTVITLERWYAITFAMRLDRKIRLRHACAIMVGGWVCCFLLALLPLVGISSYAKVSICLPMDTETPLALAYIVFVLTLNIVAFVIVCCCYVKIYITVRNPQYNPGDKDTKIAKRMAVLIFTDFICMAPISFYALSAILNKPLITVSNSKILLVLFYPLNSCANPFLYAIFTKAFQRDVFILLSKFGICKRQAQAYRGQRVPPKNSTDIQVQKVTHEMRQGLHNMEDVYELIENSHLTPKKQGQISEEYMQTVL
Chain of Nuclear receptor subfamily 1 group I member 2 (Rattus norvegicus) (Q9R1A7 whole entry, looked up): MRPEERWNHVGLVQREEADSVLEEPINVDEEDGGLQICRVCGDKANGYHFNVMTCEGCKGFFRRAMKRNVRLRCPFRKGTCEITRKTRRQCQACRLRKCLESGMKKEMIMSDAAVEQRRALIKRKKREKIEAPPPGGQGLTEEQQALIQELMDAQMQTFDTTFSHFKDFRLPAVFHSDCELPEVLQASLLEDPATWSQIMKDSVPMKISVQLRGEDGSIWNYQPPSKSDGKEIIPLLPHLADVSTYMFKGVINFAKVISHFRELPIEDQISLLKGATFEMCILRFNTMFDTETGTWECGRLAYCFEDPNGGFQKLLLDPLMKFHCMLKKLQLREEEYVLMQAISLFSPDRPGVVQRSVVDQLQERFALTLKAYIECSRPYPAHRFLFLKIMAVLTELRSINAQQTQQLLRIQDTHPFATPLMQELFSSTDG
Chain of Nuclear receptor subfamily 1 group I member 2 (Homo sapiens) (O75469 whole entry, looked up): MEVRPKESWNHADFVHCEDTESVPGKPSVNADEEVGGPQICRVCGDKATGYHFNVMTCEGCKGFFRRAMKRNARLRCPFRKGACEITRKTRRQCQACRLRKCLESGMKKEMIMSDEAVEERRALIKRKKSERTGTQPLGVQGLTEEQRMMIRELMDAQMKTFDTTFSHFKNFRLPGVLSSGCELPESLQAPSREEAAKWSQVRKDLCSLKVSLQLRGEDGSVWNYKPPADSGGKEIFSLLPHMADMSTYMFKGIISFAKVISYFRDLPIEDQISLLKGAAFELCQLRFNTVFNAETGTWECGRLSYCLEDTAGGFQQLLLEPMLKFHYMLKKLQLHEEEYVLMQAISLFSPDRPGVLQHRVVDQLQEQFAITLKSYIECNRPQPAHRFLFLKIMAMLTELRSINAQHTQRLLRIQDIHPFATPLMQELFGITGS
Chain of Progesterone receptor (Homo sapiens) (P06401 whole entry, looked up): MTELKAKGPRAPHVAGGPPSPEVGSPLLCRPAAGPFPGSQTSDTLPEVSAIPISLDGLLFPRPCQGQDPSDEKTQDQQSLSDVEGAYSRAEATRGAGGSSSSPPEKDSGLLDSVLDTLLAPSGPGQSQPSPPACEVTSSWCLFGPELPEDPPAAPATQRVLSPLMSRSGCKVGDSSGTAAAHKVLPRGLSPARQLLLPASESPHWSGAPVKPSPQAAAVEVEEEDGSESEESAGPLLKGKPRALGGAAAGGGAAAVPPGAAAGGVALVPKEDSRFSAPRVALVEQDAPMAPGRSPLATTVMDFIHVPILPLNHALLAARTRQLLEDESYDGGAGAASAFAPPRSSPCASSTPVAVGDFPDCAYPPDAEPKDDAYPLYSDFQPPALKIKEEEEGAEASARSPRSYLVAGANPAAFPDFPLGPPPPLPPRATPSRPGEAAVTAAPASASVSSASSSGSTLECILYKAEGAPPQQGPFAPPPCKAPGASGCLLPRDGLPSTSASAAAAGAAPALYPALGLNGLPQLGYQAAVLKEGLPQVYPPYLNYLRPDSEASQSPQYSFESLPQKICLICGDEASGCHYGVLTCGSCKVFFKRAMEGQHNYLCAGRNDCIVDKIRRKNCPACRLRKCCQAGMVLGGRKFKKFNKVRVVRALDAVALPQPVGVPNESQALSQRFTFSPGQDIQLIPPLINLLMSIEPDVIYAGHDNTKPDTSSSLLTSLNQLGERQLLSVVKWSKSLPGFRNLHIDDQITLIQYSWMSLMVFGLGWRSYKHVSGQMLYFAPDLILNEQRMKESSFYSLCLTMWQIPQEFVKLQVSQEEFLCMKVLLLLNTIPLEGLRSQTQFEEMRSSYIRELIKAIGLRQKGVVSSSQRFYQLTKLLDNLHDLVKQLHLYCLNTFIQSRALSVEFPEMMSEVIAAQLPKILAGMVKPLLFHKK

O=Cc1ccc(F)c(Br)c1
inactive: Potency [1] | Potency [2] | Potency [3] | Potency [4] | Potency [5] | outcome [6] | outcome [7] | outcome [8] | outcome [9] | Potency [10] | Potency [11] | Potency [12] | outcome [13] | Potency [14] | Potency [15]

OCCN1CCN(CCO)CC1
inactive: Potency [1] | Potency [2] | Potency [3] | Potency [4] | Potency [16] | Potency [5] | outcome [7] | outcome [8] | Potency [10] | Potency [17] | Potency [12] | outcome [13] | Potency [14] | Potency [15]

CN1C(=O)CC(c2ccccc2)C1=O (stereo not given)
inactive: Potency [1] | Potency [2] | Potency [3] | Potency [4] | Potency [16] | Potency [5] | outcome [6] | outcome [7] | outcome [8] | Potency [11] | Potency [17] | Potency [12] | outcome [13] | Potency [14] | max activation [18] -2.73%

CCc1nnc(NS(=O)(=O)c2ccc(N)cc2)s1
inactive: Potency [1] | Potency [2] | Potency [3] | Potency [4] | Potency [16] | outcome [6] | outcome [7] | outcome [8] | Potency [11] | Potency [17] | Potency [12] | outcome [13] | Potency [14] | Potency [15] | max activation [18] -2.73% | Potency [19] | Potency [20]

O=c1[nH]c(=O)n([C@H]2C[C@H](O)[C@@H](CO)O2)cc1C(F)(F)F
inactive: Potency [1] | Potency [2] | Potency [3] | Potency [4] | Potency [16] | Potency [5] | outcome [6] | outcome [7] | outcome [9] | Potency [10] | Potency [11] | Potency [17] | Potency [12] | outcome [13] | Potency [14] | Potency [15] | max activation [18] 3.55% | Potency [20]

CN1CCN(N)CC1
inactive: Potency [1] | Potency [2] | Potency [3] | Potency [4] | Potency [16] | Potency [5] | outcome [6] | outcome [7] | outcome [9] | Potency [10] | Potency [17] | Potency [12] | outcome [13] | Potency [15]

CCCc1c2oc(C(=O)O)cc(=O)c2cc2c(=O)cc(C(=O)O)n(CC)c12
inactive: Potency [1] | Potency [2] | Potency [3] | Potency [4] | Potency [16] | Potency [5] | outcome [6] | outcome [7] | outcome [8] | Potency [11] | Potency [17] | Potency [12] | outcome [13] | Potency [15]

C[C@@H]1CN(c2c(F)c(N)c3c(=O)c(C(=O)O)cn(C4CC4)c3c2F)C[C@H](C)N1
inactive: activity change, negative = inhibition [1] -0.774% [at 19 µM] | activity change, negative = cytotoxicity [2] 1.7% [at 19 µM] | activation [3] 3.14% [at 19 µM] | activity change, negative = inhibition [4] 8.12% [at 18.9 µM] | activity change, negative = cytotoxicity [5] 4.97% [at 19 µM] | viability change, negative = cytotoxic [6] 4.43% [at 15.8 µM] | activity change, negative = cytotoxicity [7] -11.5% [at 15.8 µM] | activation [8] 1.17% [at 15.8 µM] | activity, negative = inhibition [9] 0.314% [at 10.5 µM] | activation [10] -0.407% [at 11.8 µM] | caspase activation [17] 0.598% [at 19 µM] | activity change, negative = cytotoxicity [12] 5.21% [at 19 µM] | caspase-3/7 activation [13] -1.56% [at 19 µM] | activity change, negative = cytotoxicity [14] -0.6% [at 19 µM] | activation [15] -7.57% [at 19 µM] | max activation [18] -3.87% | Potency [19] | Potency [20]
